Screening data: PubChem BioAssay, Broad Institute
The list is a sample of the results.
aSyn UTR act: Activators working through SNCA 5'UTR binding (MLPCN); alpha-synuclein 5'UTR reporter, activators screen; activity score, % (tested at 7.5 µM), hits read low; 7.1% of 300,000 active; in the data active = activity score below about -60%
Starred values were filed as active, the others as inactive.

SMILES | aSyn UTR act
O=C(O)CCC(=O)Nc1cccc2cccnc12 | -114*
COc1cc(C(=O)OCC(=O)Nc2cc(C)on2)ccc1OCc1ccccc1Cl | -111*
Oc1ccc(C2C(c3ccccc3)=NN=C(c3ccccc3F)N2O)c(O)c1 (stereo not given) | -91*
COc1ccc(-c2cc(C(=O)Nc3cc(C)on3)no2)cc1 | -71*
COc1ccc(-c2nnc(NC(=O)c3ccc(S(=O)(=O)N4COCC4(C)C)cc3)o2)cc1 | 76
COc1ccc(NC(=O)CSc2nc(N)c(C(=O)Nc3ccc(N(C)C)cc3)s2)cc1 | -66*
COc1cccc(C(NC(C)=O)c2ccc3cccnc3c2O)c1 (stereo not given) | 72
Cc1nn(-c2nc3ccccc3[nH]2)c(=O)c2ccccc12 | 115
COC(=O)c1ccc(-c2ccc(/C=N/NC(=O)CC3(C)OCCCO3)o2)cc1 | -67*
CS(=O)(=O)c1nc(-c2ccc(F)cc2)cc(C(F)(F)F)n1 | -126*
CCOC(=O)c1ccc(NC(=O)Nc2ncccc2C)cc1 | -102*
c1ccc2[nH]c(SCCN3CCOCC3)nc2c1 | -78*
CC1CCC(NC(=O)CCC(=O)N2CC(C)Oc3ccccc32)CC1 (stereo not given) | -144*
O=C1c2ccccc2C(Nc2ccc3c(c2)OCCO3)N1Cc1ccc2c(c1)OCO2 (stereo not given) | -72*
Cc1ccc(NN=C2c3ccccc3-c3ccccc32)cc1 | -212*
Oc1c(/C=N/Nc2cccc3cccnc23)ccc2ccccc12 | -164*
Cc1ccc(NC(=S)NC(=O)c2ccc(Br)o2)c(C)c1 | -181*
COc1ccc(C(=O)Nc2ccc(N3CCN(C)CC3)cc2)cc1 | -165*
CN(C)CCCN(C(=O)c1cccs1)c1nc2cc3c(cc2s1)OCO3 | -158*
CCc1[nH]nc(C(=O)N/N=C/c2ccncc2)c1C | -70*
Cc1ccc2nc(C(O)C(O)c3nc4ccc(C)cc4[nH]3)[nH]c2c1 (stereo not given) | -159*
CCOC(=O)c1ccc(NC(=O)c2ccccc2[N+](=O)[O-])cc1 | -76*
Cc1ccc(C(=O)COC(=O)c2cccs2)cc1 | -114*
C=C(C)C1CC=C(C)/C(=N/Nc2ccccc2[N+](=O)[O-])C1 (stereo not given) | -144*
COCCNC(=O)c1ccc2c3n(nc2c1)-c1ccc(C)cc1CO3 | -151*
SMILES | aSyn UTR act
N=c1n(Cc2ccccc2)c2ccccc2n1CC(O)COc1ccc(Cl)cc1Cl (stereo not given) | 90
O=C(NCc1ccco1)c1cccc(-c2nnc(-c3ccccc3)o2)c1 | -71*
CCN1C(=O)/C(=C\C=C2/C=CC=CN2CC)SC1=S | -125*
COc1ccnc(N=CNOCc2ccc(C)cc2)c1C#N | -100*
COc1cc(OC)c2c(c1)O/C(=C\c1ccccc1)C2=O | -154*
COc1cc(CO)ccc1OCC(=O)Nc1ccc(Br)cc1 | -86*
c1ccc(Nc2nc3ccccc3o2)cc1 | -189*
Cc1cc(NC(=O)Nc2ccccc2F)ccc1Br | -243*
C/C(=N\NC(=O)c1ccc(O)cc1)c1cc2ccccc2o1 | -98*
O=C(COc1ccc(Br)cc1CO)Nc1ccccc1 | -107*
Cc1ccc(-c2nc3ccccc3s2)cc1NC(=O)c1ccc2c(c1)OCO2 | -76*
CO/N=C/CC(=O)c1cnc(-c2ccc(Cl)cc2)s1 | -79*
CCN(Cc1ccccc1)c1ccc(/C=C(\C#N)c2ccccn2)cc1 | -137*
Cc1cc(NCc2ccccn2)n2ncc(-c3ccccc3)c2n1 | -155*
CCCS/C(N)=N/N=C/c1cc(C)ccc1O | -138*
CCN(CC)C(=O)c1cc2c(=O)n3ccccc3nc2s1 | -125*
O=C(NCCc1cccs1)c1cccs1 | -147*
Cc1cc(N)n(-c2cc(C)c3ccccc3n2)n1 | -118*
O=C(NCCSc1ccccc1)c1ccccc1F | -76*
CCCOc1ccccc1C1CC(=O)Nc2cc3c(cc21)OCCO3 (stereo not given) | 103
CN(/N=C/c1ccncc1)c1cnc2ccccc2n1 | -206*
Cc1csc(NC(=O)c2ccccc2O)n1 | -84*
Cc1ccc(NC(=S)N2CCCC(O)C2)cc1 (stereo not given) | -63*
CC1CCC(NC(=O)c2cc3c(s2)CCCC3)CC1 (stereo not given) | -116*
CCCc1cc(C(=O)Nc2cc(Br)ccc2O)no1 | -145*
SMILES | aSyn UTR act
CN(C)c1ccc(/C=C2\CCC/C(=C\c3ccccc3)C2=O)cc1 | -81*
CC(C)OC(=O)CSc1nc(N)c(C#N)cc1C#N | -118*
CC(=O)Nc1ccc(/C=C/c2noc(-c3ccccc3O)n2)cc1 | -163*
O=C(Nc1cccc2ncccc12)c1ccc([N+](=O)[O-])o1 | -169*
Cc1ccccc1C(=O)O/N=C(\N)c1ccc([N+](=O)[O-])cc1 | -127*
Cc1nc2ccc(C(=O)OCc3ccccc3Br)cc2nc1C | -166*
COc1ccc(-c2nc3ccccn3c2NCc2ccc3c(c2)OCO3)cc1 | -91*
CCOc1ccc(NC(=O)Nc2ccon2)cc1 | -116*
O=C(/C=C/c1ccco1)Nc1ccc2nc3n(c(=O)c2c1)CCCC3 | -176*
COc1ccc(-c2cc(-c3ccccc3)n[nH]2)c(O)c1 | -217*
CCN(CC)C(=O)CCCSc1nnc(Nc2ccccc2F)s1 | -75*
O=C(COc1ncnc2cc(Cl)ccc12)c1ccccc1 | -62*
CC(C)(C)C(=O)N1CCN(c2nc3ccc(Cl)cc3s2)CC1 | -237*
C/C(=N/N1CCN(c2ccccc2)CC1)c1cccc([N+](=O)[O-])c1 | -70*
O=C(Nc1ccc2nsnc2c1)NC1CCCCC1 | -197*
CCc1cc(CNC(=O)c2cc(COc3ccc(C)nc3)on2)on1 | -73*
O=Cc1ccc2noc(-c3ccc(Cl)cc3)c2c1 | -67*
O=[N+]([O-])c1ccc(-c2cnc3ccccc3n2)cc1 | -124*
O=C(Cc1c[nH]c2ccccc12)N1CCc2ccccc21 | -63*
Clc1ccccc1OCCCOc1cccc2cccnc12 | -118*
COc1nn(-c2ccccc2)c(=O)c(Cl)c1Cl | -347*
Oc1sc(C=Nc2ccc(F)cc2)c2ccccc12 | -227*
COc1cccc2c(=O)c(C(=O)NCc3cccs3)c[nH]c12 | -139*
CCOC(=O)c1c(C)[nH]c(C2=NNC(=Nc3cccc(Cl)c3)SC2)c1C | -74*
O=C(c1ccc([N+](=O)[O-])o1)N1CCN(c2nc3ccc(F)cc3s2)CC1 | -108*
SMILES | aSyn UTR act
CCOC(=O)c1ccc(Nc2ncnc3nc[nH]c23)cc1 | -73*
CCOC(=O)c1ccc(Nc2ncccc2[N+](=O)[O-])cc1 | -218*
CC(=O)Nc1ccccc1OCC(=O)c1ccc2c(c1)OCO2 | -99*
Cc1cc(N/N=C/c2ccccc2O)c2ccccc2n1 | -113*
N#Cc1ccccc1OCC(=O)Nc1ccc2c(c1)OCCCO2 | -160*
Cc1ccccc1OCC(=O)NC1=NCCS1 | -77*
CNC1=C(N(C(C)=O)c2ccc(Br)cc2)C(=O)c2ccccc2C1=O | 111
COc1ccc(-c2csc(NC(=O)c3cccc(S(=O)(=O)N4CCN(C)CC4)c3)n2)cc1 | -71*
Cc1ccc(-c2nc(C#N)c(NCC3CCCO3)o2)cc1 (stereo not given) | -88*
CCOc1ccc(NC(=O)c2ccc(Br)o2)c([N+](=O)[O-])c1 | -129*
Cn1c(NC(=O)/C=C/c2ccco2)cc(=O)n(C)c1=O | -62*
COc1cccc(N2C(N)=NC(N)=NC2(C)C)c1 | 96
CC(=O)c1ccc(OCc2cc(C(=O)N3CC[C@@H]4CCCC[C@H]4C3)no2)cc1 | -126*
c1ccc(-c2nc3nc4ccccc4nc3n2Cc2ccco2)cc1 | -106*
COc1ccc(-c2noc(-c3ccc(Br)o3)n2)cc1OC | -97*
